Source: PubChem (National Center for Advancing Translational Sciences (NCATS))
HT1080NT lethal: qHTS for induction of synthetic lethality in tumor cells producing 2HG: qHTS for the HT-1080-NT fibrosarcoma cell line; HT-1080-NT fibrosarcoma viability, CellTiter-Glo ATP luminescence, 48 h; Potency, µM (doses to about 46.1 µM), actives largely listed as cytotoxic; actives 1.6% (n = 360,000);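 further: NT is the 2HG producing partner of a matched IDH1 knockdown line; nearly all actives have a fitted effect of over 55% in size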
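Luminescent CellTiter-Glo readout after 48 hours of compound exposure at 37 degrees C defined viability of HT-1080-NT cells. Activity was normalized to DMSO wells and cell-free media wells; concentration-response curves were fitted and assigned curve classes.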
DT40 TDP1 no CPT: qHTS for Inhibitors of human tyrosyl-DNA phosphodiesterase 1 (TDP1): qHTS in cells in absence of CPT | DT40 Tdp1-/- hTDP1 cells, no CPT, ATP luminescence, 48 h | Potency, µM (titrated, usually from 46.2 µM), actives largely listed as inhibitors | actives 15% (n = 420,000); further: nearly all actives have a fitted effect of over 55% in size
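Camptothecin absent (DMSO only). Human TDP1-complemented DT40 knockout cells, 400 cells/well, 37 °C for minimum 48 hr; ATP measured via CellTiter-Glo, 30 min dark incubation, luminescence.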
IL-1B inflam inh: qHTS for Inhibitors of Inflammasome Signaling: IL-1-beta AlphaLISA Primary Screen. THP-1 LPS/ATP IL-1B secretion, AlphaLISA, 16 h; active compounds read low. actives 4.7% (n = 360,000). activity change, % at 57.5 µM. AID 743279, 2014; in the data active means activity change below about -50%; inconclusive means mostly about -30% to -49%
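THP-1 cells pretreated 1 hr with compounds (up to 57.5 uM final), then stimulated with LPS (250 ng/mL final) plus ATP (1.25 mM final); secreted IL-1B measured by AlphaLISA after 16 hr, decreased signal indicating inhibition.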
HT1080 IDH1KD tx: qHTS for induction of synthetic lethality in tumor cells producing 2HG: qHTS for the HT-1080-IDH1KD cell line | Potency, µM (doses to about 46.1 µM), usual class: cytotoxic | actives 2% (n = 360,000) | HT-1080 IDH1 knockdown viability, ATP luminescence, 48 h
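In this qHTS, HT-1080 cells depleted of IDH1 are exposed for 48 h at 37 °C to compound titrations. Toxicity is scored from CellTiter-Glo luminescence, with DMSO as full viability and medium alone as none.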
DT40 TDP1 CPT: qHTS for Inhibitors of human tyrosyl-DNA phosphodiesterase 1 (TDP1): qHTS in cells in presence of CPT; actives 12% (n = 420,000); Potency, µM (top dose mostly 46.2 µM), usual class: inhibitors; chicken DT40 Tdp1-/-;hTDP1 cells + 20 nM CPT, ATP luminescence, 48 h; further: nearly all actives have a fitted effect of over 55% in size
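Cell growth measured by CellTiter-Glo luminescence after a minimum 48 h, 37 C compound exposure with 20 nM CPT in Tdp1-knockout DT40 cells stably expressing hTDP1, seeded 400/well; qHTS titration format.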
A number is an active result; n = inactive; u = inconclusive; x = no result given; ! = not confirmed by another sample; [ ] = remark or other dose. A selection: hits, their analogues and other compounds. The true share with any hit is near 19%. Unless noted, the call rests on the fitted dose curve; in most records, active means well fitted curve in the direction sought with a large enough effect; inconclusive means small, poorly fitted or top-dose-only effect, or another doubt; inactive means no such curve, though single readings can be large; an effect the other way counts as inactive or inconclusive.

SMILES	HT1080NT lethal	DT40 TDP1 no CPT	IL-1B inflam inh	HT1080 IDH1KD tx	DT40 TDP1 CPT
Cc1cccc(CNC(=O)Cc2csc3ccccc23)c1	x	n	x	x	n
CSc1nc(O)c(/C=C2\C=Nc3ccccc32)[nH]1	n	u	n	n	u
CCOc1ccc(-c2nn3c(-c4ccc(F)cc4)nnc3s2)cc1	n	n	n	n	n
COc1ccc2c(c1)c(=O)c(C(=O)c1ccc(F)cc1)cn2CC(=O)Nc1ccc(F)cc1	n	u	n	n	u
CCOC(=O)Cc1csc(/N=C/c2c(O)n(-c3ccc(C)c(C)c3)c(=O)c3ccccc23)n1	n	u	n	n	20.6µM
Cc1cc(C)n2nc(SCC(=O)Nc3c(C)n(C)n(-c4ccccc4)c3=O)nc2n1	n	n	n	n	n
CCN(c1ccc(NC(=O)COC(=O)/C=C/c2ccco2)cc1)C(C)C	n	18.4µM	n	n	25.9µM
CCCCCCSc1ccc([C@@H]2[C@H]3C(=O)N(C)C(=O)[C@H]3[C@]3(C(=O)OC)CCCCN23)cc1	n	u	n	n	u
CC(C)CCN1C(=O)c2ccc(C(=O)NCc3ccccn3)cc2C1=O	n	n	n	n	n
CC(C)NCCOc1cccc(Br)c1	n	n	n	n	n
Cc1cc(N2CCN(C(c3ccnc4ccccc34)c3nnnn3-c3c(C)cccc3C)CC2)c2ccccc2n1 (configuration not stated)	n	4.6µM	-56	n	6.5µM
CC(C)n1c(O)c(/C=C2\C=NN=C2c2ccccc2)sc1=S	20.6µM	u	x	20.6µM	u
Cc1cc(S(=O)(=O)Nc2nc(CN3CCOCC3)nc3sc4c(c23)CCC4)cc(C)c1C	n	n	n	n	n
COc1ccc(-c2noc(CCC(=O)N3CCN(c4cccc(Cl)c4)CC3)n2)cc1	n	23µM	n	n	u
Cc1ccc(Nc2nc(N)nc(CSc3nc4ccccc4s3)n2)cc1	u	u	-70.4	u	u
CCN(CC)c1nc2ccccc2nc1C(=O)Nc1cc(OC)c(OC)c(OC)c1	x	13µM	x	x	16µM
CC1CCN(S(=O)(=O)c2ccc3nc(-c4ccccn4)cc(C(=O)NCCN(C)Cc4ccccc4)c3c2)CC1	n	5.8µM	n	n	7.3µM
CCN(CC)C(=O)Cn1c(=O)cc(C)c2c(C)nn(-c3cccc(Cl)c3C)c21	x	12µM	x	x	15µM
O=S(=O)(NC1CC(NS(=O)(=O)OCC(Cl)(Cl)Cl)C2CCCCC12)OCC(Cl)(Cl)Cl (configuration not stated)	u	15µM	n	u	15µM
O=S(=O)(Cc1ccccc1)C(CCCc1ccccc1)S(=O)(=O)Cc1ccccc1	n	21µM	n	n	23µM
CN(C)c1ncnc2ccc(-c3ccc4c(c3)OCO4)cc12	x	23µM	x	x	u
CCOCN(C(=O)Cn1cnc2ccccc21)c1c(C)cccc1CC	n	23µM	n	n	21µM
CCc1nc2ccc(C(=O)NCc3ccccc3)cc2nc1CC	n	u	n	n	u
Cc1ccc2nc(N3CCN(Cc4nnnn4C4CCCC4)CC3)c(C#N)cc2c1	n	23µM	n	n	u
CN(C)S(=O)(=O)c1ccc(C(=O)OC2CCOC2=O)cc1 (configuration not stated)	n	n	n	n	n
SMILES	HT1080NT lethal	DT40 TDP1 no CPT	IL-1B inflam inh	HT1080 IDH1KD tx	DT40 TDP1 CPT
COc1ccc(-c2nc(SCC(=O)Nc3cccc(S(N)(=O)=O)c3)n[nH]2)cc1	n	n	n	n	u
O=C(COC(=O)/C=C/c1ccc(S(=O)(=O)N2CCOCC2)cc1)NCc1ccc(F)cc1	n	12µM	n	n	3.7µM
COc1ccccc1N(C(=O)CNC(=O)c1ccco1)C(C(=O)NC1CCCC1)c1ccco1 (configuration not stated)	n	n	n	n	n
CCOc1cccc2cc(C(=O)NCc3ccccc3Cl)c(=O)oc12	n	n	n	n	n
COc1ccc2c(c1)C(=O)C1(CC2)OC1c1cccnc1 (configuration not stated)	n	u	n	n	n
CC(C)(C)c1ccc(C(=O)Oc2ccccc2CCC(=O)O)cc1	n	n	x	n	n
CCCn1ncc2c(Nc3ccc(C)c(C)c3)ncnc21	n	u	-64	n	u
O=C(C[n+]1ccccc1Br)c1ccc(Cl)cc1	x	14µM	x	x	u
COc1cc(C(=O)Nc2ccc(N(C)C)cc2)cc(OC)c1OC	u	u	n	u	21µM
N#Cc1ccccc1C[C@H](N)C(=O)NC[C@H]1O[C@@H](n2ccc(N)nc2=O)[C@H](O)[C@@H]1O	n	n	n	n	n
COCCCNc1nc2c(c(=O)[nH]c(=O)n2C)n1CCCc1ccccc1	n	n	n	n	n
Cn1c(=O)c2c(nc(N3CCN(c4ccccc4)CC3)n2CCCc2ccccc2)n(C)c1=O	n	6.5µM	n	n	8.2µM
COc1ccc(Cc2c(-c3ccc(F)cc3)nc3c(C)cc(Br)cn23)c(C)c1	n	18µM	n	n	u
O=C(CCn1c(=O)oc2ccccc21)Nc1cccc([N+](=O)[O-])c1	n	n	n	n	n
CC(C)(C)c1ccc(S(=O)(=O)/N=C2\C=C(NS(=O)(=O)c3ccccc3)C(=O)c3ccccc32)cc1	23.1µM	20.6µM	n	16.4µM	20.6µM
C=CCN1C(c2cccc(C(F)(F)F)c2)=CS/C1=C(\C#N)c1nnc(N2CCOCC2)n1-c1ccccc1	n	u	u	n	23.1µM
CCOC(=O)[C@]12CCCC=C1N(Cc1ccco1)C(=O)[C@H](CC(=O)NCC13CC4CC(CC(C4)C1)C3)C2	u	u	-55.4	u	25.9µM
CCn1cc(C(=O)NCCCN2CCCC(C)C2)c(=O)c2cc(S(=O)(=O)N3CCOCC3)ccc21 (configuration not stated)	n	n	n	n	n
CCc1cc2c(=O)nc3n(c2s1)Cc1ccccc1/C3=C(/O)c1ccccc1Cl	n	8.2µM	n	n	8.2µM
COc1ccc([N+](=O)[O-])cc1NCc1ccco1	n	n	u	n	n
Cc1ccc(CNC(=O)COC(=O)COc2ccc(C#N)cc2)cc1	n[9.24 µM]	n	n	n	n
O=c1c2c3c(sc2ncn1/N=C/c1ccc([N+](=O)[O-])o1)CCCC3	u	2.3µM	-89	u	2.6µM
CCC(c1nnnn1-c1ccc2c(c1)OCCO2)N1CCN(c2ccc(F)cc2)CC1 (configuration not stated)	n	16.4µM	n	u	14.6µM
O=C1C=C(O)CC(c2ccc(Cl)c(Cl)c2)C1 (configuration not stated)	n	n	n	n	n
CCn1cc(S(=O)(=O)c2ccc(C)cc2)c(=O)c2cc(F)c(N3CCN(C)CC3)cc21	n	n	n	n	n
CCN(CC)c1ccc(/C=C/c2cccc[n+]2C)c(OC)c1	u	0.052µM	-92	u	1.2µM
